NOD2-RIPK2 inh = NOD2-RIPK2 binding disruptors in cells, primary screen, fluorescence, CHO cells, BLA complementation; Receptor-interacting serine/threonine-protein kinase 2 (Homo sapiens), O43353; 360,000 compounds, 0.38% hits; inhibition, % at 4.98 µM; CCF4 ratio; in the data active = inhibition above about 21%;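 note: 0% = vehicle only and 100% = reference blocker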
Target sequence (O43353 whole entry, looked up): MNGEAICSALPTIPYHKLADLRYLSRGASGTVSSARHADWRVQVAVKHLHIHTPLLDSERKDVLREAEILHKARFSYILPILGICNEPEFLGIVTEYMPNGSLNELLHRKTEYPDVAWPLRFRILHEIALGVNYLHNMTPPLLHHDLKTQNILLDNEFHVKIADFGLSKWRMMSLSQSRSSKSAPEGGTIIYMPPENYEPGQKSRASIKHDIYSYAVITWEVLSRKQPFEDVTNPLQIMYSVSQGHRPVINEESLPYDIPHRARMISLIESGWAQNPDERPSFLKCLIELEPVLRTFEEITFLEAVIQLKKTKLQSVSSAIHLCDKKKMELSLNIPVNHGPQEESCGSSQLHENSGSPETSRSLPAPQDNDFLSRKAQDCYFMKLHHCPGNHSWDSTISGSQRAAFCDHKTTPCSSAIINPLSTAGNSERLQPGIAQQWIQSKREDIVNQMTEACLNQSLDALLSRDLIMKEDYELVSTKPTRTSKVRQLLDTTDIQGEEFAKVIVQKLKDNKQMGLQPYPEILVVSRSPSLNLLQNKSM
HSF-1 act = HSF-1 activators, primary screen, NIH3T3-HGL cells, MG132 stress, luminescence, single point | NIH3T3-HGL HSF-1 luciferase reporter, 8 h; 100% = twice DMSO control signal | activation, % at 9 µM | 300,000 compounds, 1.7% hits;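 active = mean replicate activation of at least 50% with a set share of replicates each reaching 50%; inconclusive = only one of those two conditions met; inactive = mean below 50% and too few replicates reaching it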;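 note: 0% = median of the neutral control wells and 100% = twice that signal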
HSF1 inh = HSF1 inhibitors in luciferase reporter cells, primary screen, cell-based, NIH3T3, luminescence | 300,000 compounds, 0.77% hits | activity change, negative = inhibition, % at 7.5 µM (by protocol) | NIH3T3-HGL HSE-luciferase, MG132-induced, luminescence 8 h; active compounds read low;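 active = more than half of replicate wells show activity change below -50%, luminescence cut by over half; inconclusive = some wells, but at most half, below -50%; inactive = no replicate well below -50%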;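 note: luciferase reports HSF-1 transcriptional activity via heat shock element; 0% = median of DMSO wells and -100% = zero luminescence signal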
TLR9-MyD88 block = inhibitors of TLR9-MyD88 association in cells, primary screen, cell-based, CHO, BLA complementation, fluorescence | Toll-like receptor 9 (Homo sapiens) + Myeloid differentiation primary response protein … | CCF4 FRET ratio | inhibition, % at 4.98 µM | 340,000 compounds, 0.21% hits;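 active = inhibition above the mean over all tested compounds plus 3 SD, cut at about 21% in these data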;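 note: 0% = DMSO only wells and 100% = clavulanate BLA inhibitor control wells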
TLR4-MyD88 BLA = inhibitors of TLR4-MyD88 association in cells, primary screen, cell-based, HeLa CL3-4, BLA complementation, FRET ratio | Toll-like receptor 4 (Homo sapiens) + Myeloid differentiation primary response protein … | HeLa CL3-4 TLR4/MyD88 BLA complementation | inhibition, % at 8.4 µM | 200,000 compounds, 0.18% hits | AID 861, 2007; in the data active = inhibition above about 25%;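 note: 0% = vehicle and 100% = reference inhibitor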
* hit, by the source's call; ? = inconclusive; . = not tested or not shown. Sampled rows, rich in hits. Any-hit rate of the full collection: about 2.4%.

SMILES | NOD2-RIPK2 inh | HSF-1 act | HSF1 inh | TLR9-MyD88 block | TLR4-MyD88 BLA
O=C(COC(=O)c1cc([N+](=O)[O-])ccc1Cl)NC1CCCC1 | 2.6 | 8.3 | -5.4 | -14.1 | .
O=C(/C=C/c1ccc2c(c1)OCO2)Nc1nc(-c2ccccc2)cs1 | -3.1 | 13.2 | 7.3 | -10.0 | -6.7
Nc1cccc(/C=C/c2ccncc2)c1 | -12.1 | 54.4* | 7.6 | 1.4 | .
CC(C)Oc1ccc(C(=O)/C=C2/C(=O)Nc3ccccc32)cc1 | 18.8 | 8.8 | 4.5 | 5.9 | .
Cc1cccc(N2CCN(S(=O)(=O)c3ccc(Cl)nc3)CC2C)c1 (centres undefined) | 3.3 | . | . | -8.2 | .
CC1CCCCC1NC(=O)CCn1ccc2cc(S(=O)(=O)N3CCCC3)ccc21 (centres undefined) | -1.5 | 21.8 | 15.5 | -5.7 | .
Cc1nnc(N/N=C/c2ccco2)n1N | -6.7 | 55.7* | 42.5 | -4.4 | 4.5
O=C(Nc1cc(Cl)ccc1-n1cncn1)c1cccc(S(=O)(=O)N2CCOCC2)c1 | 2.2 | . | . | -6.7 | .
COc1cc(/C=C2/NC(=O)N(Cc3ccccc3F)C2=O)ccc1O | -6.9 | 107.4* | 69.2 | -4.7 | -3.2
COc1ccc(CNC(=O)/C=C/[C@H]2O[C@@H](n3ccc(=O)[nH]c3=O)[C@H](O)[C@@H]2O)cc1 | 4.6 | . | . | . | .
O=C1NC[C@H](CCCCN2C[C@H](Cc3ccccc3)N(CC3CCCCC3)C(=O)C2=O)N(CC2CCCCC2)C1=O | -16.3 | . | . | . | .
c1cncc(-c2nnc(SCc3nc4ccccc4[nH]3)o2)c1 | 2.9 | -72.3 | -67.9* | -3.7 | 1.7
COc1cc(SC)ccc1C(=O)Nc1nc2ccccc2[nH]1 | -6.8 | -93.5 | -92.1* | -4.7 | .
O=C(N/N=C/CCc1ccccc1)C1CCCCC1 | 4.0 | -3.3 | -2.6 | -1.4 | 2.1
COc1ccc(CCC(=O)OCC(=O)NC(=O)c2ccc(Cl)cc2)cc1 | 9.0 | . | . | 1.0 | .
O=C(c1ccco1)N1CCN(C(=S)Nc2ccccc2C(F)(F)F)CC1 | -11.0 | 10.7 | 5.0 | 1.2 | .
CC1CCN(CC(=O)Nc2ccc(S(=O)(=O)NC3CC3)cc2)CC1 | -1.9 | -72.1 | -64.9* | 0.5 | .
CC(C)c1ccc(OCc2ccc(C(=O)N3CCCC3)o2)cc1 | -5.9 | 48.0 | 28.1 | 5.6 | .
CCCC(=O)N1CCC1(C)C(=O)NS(=O)(=O)c1cc(C)ccc1F (centres undefined) | -12.2 | . | . | . | .
Cc1cc2c(cc(C(=O)OC(C)C(=O)NCc3ccc(F)cc3)n2C)o1 (centres undefined) | -3.1 | . | . | 7.9 | .
NC(=O)c1ccccc1OCC(=O)Nc1ccc(Cl)c(Cl)c1 | -3.6 | 91.3* | 50.4 | 4.7 | .
Cc1cc(C)c(C#N)c(Sc2nc(C)c([N+](=O)[O-])c(C)c2C#N)n1 | -0.5 | . | . | . | .
O=C(CCl)N1N=C(c2ccco2)CC1c1cccs1 (centres undefined) | -5.9 | 54.8* | 28.7 | 1.4 | 4.0
CCCC(C)NC(=O)C1c2ccccc2Oc2ccccc21 (centres undefined) | -17.9 | -66.8 | -61.3* | -6.1 | .
O=C(/C(=N/N=C/c1ccc(O)c(O)c1)c1ccccc1)c1ccccc1 | 2.6 | 90.0* | 36.5 | -0.5 | -4.8
SMILES | NOD2-RIPK2 inh | HSF-1 act | HSF1 inh | TLR9-MyD88 block | TLR4-MyD88 BLA
CC(=O)Oc1ccc(-c2ccc(C(=O)OCC(=O)N(C)CC(=O)Nc3ccccc3Cl)cc2)cc1 | 4.5 | 4.8 | 3.0 | -7.4 | .
O=C(CC(=O)c1ccccc1O)c1ccc(F)cc1 | -4.8 | 75.2* | 37.5 | -14.7 | 9.7
CC1=NN(C(N)=S)C(C)(C)C1 | -2.3 | -65.6 | -55.3* | -2.4 | .
COc1ccc(/C(N)=N/OC(=O)CSc2ccccc2)cc1OC | 1.0 | 61.5* | 58.7 | 0.1 | -3.2
O=S(=O)(CCc1nc2ccccc2[nH]1)c1ccc(Cl)cc1 | -19.9 | -91.3 | -88.6* | -6.2 | 6.7
CCc1cc(=O)oc2c3c(cc(OCC(=O)N[C@H](C(=O)O)[C@H](C)CC)c12)OC(C)(C)CC3 | 0.2 | -6.8 | -9.3 | 2.2 | .
COCCCNC(=O)CC1C[C@H](C(=O)N2CCOCC2)[C@@]2(CCC3CCCC3)c3[nH]c4ccc(OC)cc4c3CCN2C1=O (some centres undefined) | -6.0 | . | . | -0.1 | .
NS(=O)(=O)c1cc(C(=O)OCC(=O)Nc2ccc3c(c2)OCO3)ccc1Cl | -6.3 | . | . | -5.6 | .
C[C@@H]1CN([C@H](C)CO)C(=O)CCCn2nncc2CO[C@@H]1CN(C)S(=O)(=O)c1cccc(F)c1 | -5.4 | . | . | -7.8 | .
COc1ccc(CCNC(=O)c2c(Cl)ccc(Cl)c2OC)cc1OC | -14.5 | -10.0 | -8.7 | -11.9 | .
CN(C)C(=O)CSc1cccc2cccnc12 | -4.0 | -13.5 | 4.6 | 3.8 | -12.6
Cn1c(CSc2ccccc2)c(C#N)c2ccccc21 | -2.7 | 90.0* | 28.9 | -2.5 | -2.3
CC(C)(C)OC(=O)N(Cc1ccccc1)Cc1ccccc1OCc1ccc(NC(=O)C2CCC2)cc1 | -4.7 | . | . | -7.0 | .
COc1cc(/C=C(\C#N)C(=O)Nc2cccc3ncccc23)ccc1O | . | 62.6* | 13.9 | . | 8.4
CS(=O)(=O)N(CC(=O)O)c1ccc(C23CC4CC(CC(C4)C2)C3)cc1 | -8.3 | -71.9 | -65.2* | 15.5 | .
COc1ccc(N=Cc2ccc[nH]2)cc1 | 14.3 | -65.6 | -62.5* | -9.0 | -4.8
CN(Cc1ccccc1Cl)C(=O)CNC(=O)C12CC3CC(CC(C3)C1)C2 | -5.9 | . | . | -12.8 | .
Cn1c2ccc(F)cc2c2ncn(CCN3CCOCC3)c(=O)c21 | -6.7 | 159.9* | 78.5 | -6.1 | -2.9
O=C(Nc1ccc(OC(F)F)c(Cl)c1)c1ccccn1 | -4.5 | 70.3* | 23.8 | 10.6 | 13.2
O=C1CC(Cc2ccccc2)C(=O)N1Cc1ccco1 (centres undefined) | -7.6 | 8.0 | 8.8 | 6.2 | 8.9
CCCC(=O)N1CCN(c2ccc(NC(=O)c3ccc([N+](=O)[O-])o3)cc2Cl)CC1 | 26.6* | 45.9 | 24.1 | 2.9 | -2.7
O=S(=O)(c1ccc(SCCO)nc1)N1CCOCC1 | 0.8 | . | . | 2.5 | .
CCOC(=O)c1ccc(NC(=S)NC(=O)C2CCCC2)cc1 | -3.4 | -80.3 | -74.1* | -10.6 | .
COc1ccc(/C=C(\C#N)C(=O)Nc2cc(C)c(Cl)cc2OC)cc1O | -10.1 | -74.0 | -63.5* | -9.2 | .
Cc1cccc(-c2cccc(NC(=O)C3CCCN(C(=O)c4csc(C)n4)C3)c2)c1 (centres undefined) | 14.5 | 59.8* | 38.5 | 3.9 | .
CN1CCN(c2ccc(NC(=O)N3CCc4ccccc43)cc2)CC1 | -2.9 | -86.0 | -85.2* | -1.4 | .
